Hits are enriched below; roughly 9.4% of the tested compounds scored in any of these assays.
Rab9 prom act – qHTS Assay for Rab9 Promoter Activators; Huh7 Rab9 promoter-luciferase reporter, luminescence, 24 h; Potency, µM (doses to about 9.22 µM), for the others: at the highest dose activation, negative = inhibition, most hits filed as activators; hit rate 2.8% among 320,000; further: % of control where 0% means no effect; nearly all actives have a fitted effect of over 60% in size
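Quantitative HTS format; Huh7 Rab9-luciferase reporter cells (1500/well) receive compound 2 h post-plating, incubate 24 h at 37 °C, then get luciferase reagent for 10 min before luminescence reading.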
ELG1 DNA repair – qHTS screen for small molecules that inhibit ELG1-dependent DNA repair in human embryonic kidney (HEK293T) cells expressing luciferase-tagged ELG1. hit rate 2.3% among 330,000. AID 504467, 2011. Potency, µM (top dose mostly 46.1 µM), for the others: top-dose activity change, negative = inhibition, actives largely listed as inhibitors. HEK293T ELG1-luciferase reporter, luminescence, 16 h; DNA damage induced by 5-fluorouridine; further: on the % scale 0 is the no-effect control and ±100 the full control effect; nearly all actives have a fitted effect of over 55% in size
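In this reporter screen, reduction of luminescence relative to DMSO vehicle indicated activity. Compounds and 5-fluorouridine were added together to 2,000 cells per well, incubated for 16 hr at 37 °C, then developed with ONE-Glo.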
ELG1 genotox – qHTS screen for small molecules that induce genotoxicity in human embryonic kidney (HEK293T) cells expressing luciferase-tagged ELG1; Potency, µM (series often up to 46 µM), for inactives: at the highest dose activity change, positive = activation, usual class: activators; HEK293T ELG1-luciferase reporter, luminescence, 16 h; hit rate 1.3% among 330,000; further: % of control where 0% means no effect; nearly all actives have a fitted effect of over 60% in size
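HEK293T cells expressing luciferase-tagged ELG1 were treated with compound or DMSO for 16 hr at 37°C. Luciferase activity was then read after 30 min with ONE-Glo at room temperature; rising signal flags genetic stress.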
NPC1 promoter act – qHTS Assay for NPC1 Promoter Activators | Huh7 NPC1 promoter luciferase reporter, 24 h | Potency, µM (series often up to 9.22 µM), for inactives: at the top dose activation, actives largely listed as activators | hit rate 2.4% among 320,000 | AID 485313, 2010; further: % of control where 0% means no effect; nearly all actives have a fitted effect of over 60% in size
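Luciferase expression driven by the NPC1 promoter was measured in stably transfected Huh7 cells after a 24 h compound incubation, using a luciferase reagent and a luminescence read.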
SMN2 splice enh – qHTS Assay for Enhancers of SMN2 Splice Variant Expression; HEK293 SMN2-luciferase splicing reporter, luminescence, 30-36 h; Potency, µM (highest dose often 46.1 µM), inactives show at the top dose activity change, positive = activation, hits mostly activators; hit rate 2.8% among 210,000; AID 1458, 2008; further: % of control where 0% means no effect; nearly all actives have a fitted effect of over 55% in size
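qHTS luciferase splicing reporter: luminescence rises when SMN2 exon 7 is included in transfected HEK293 cells. Compound exposure lasted 30-36 h at 37C, with 4.5 mM final sodium butyrate as control, followed by a ONE-Glo read.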
FLuc counter – qHTS profiling assay for firefly luciferase inhibitor/activator using purifed enzyme and Km concentrations of substrates (counterscreen for miR-21 project) | Luciferin 4-monooxygenase (Photinus pyralis), P08659 | purified FLuc, Km substrates, luminescence inhibition | Potency, µM (top dose mostly 57.5 µM), inactives show at the top dose activity change, negative = inhibition, most hits filed as inhibitors | hit rate 6.9% among 360,000;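 further: plate controls were vehicle for no effect and reference inhibitor for full effect; nearly all actives have a fitted effect of over 55% in size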
Target sequence (P08659 whole entry, looked up): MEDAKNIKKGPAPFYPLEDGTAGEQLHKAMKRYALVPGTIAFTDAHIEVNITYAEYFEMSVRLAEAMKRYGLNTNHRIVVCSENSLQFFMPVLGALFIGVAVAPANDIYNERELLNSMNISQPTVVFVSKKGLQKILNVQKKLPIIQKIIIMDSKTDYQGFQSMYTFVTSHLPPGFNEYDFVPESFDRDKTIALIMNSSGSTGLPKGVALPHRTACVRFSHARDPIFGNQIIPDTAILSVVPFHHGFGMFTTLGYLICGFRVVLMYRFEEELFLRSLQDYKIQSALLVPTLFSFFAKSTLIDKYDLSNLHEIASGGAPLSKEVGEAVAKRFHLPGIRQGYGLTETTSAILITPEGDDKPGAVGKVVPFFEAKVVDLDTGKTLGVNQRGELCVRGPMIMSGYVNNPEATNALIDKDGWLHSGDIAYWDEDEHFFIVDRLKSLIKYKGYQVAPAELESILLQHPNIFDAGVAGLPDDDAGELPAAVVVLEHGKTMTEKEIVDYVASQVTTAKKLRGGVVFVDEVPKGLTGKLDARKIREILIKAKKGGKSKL
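Purified P. pyralis luciferase, 10 nM final, with Km-level 10 uM D-luciferin and 10 uM ATP in 50 mM Tris acetate pH 7.5, 10 mM Mg acetate, 0.01% Tween-20, 0.05% BSA; 6-point qHTS titration about 60 µM downward; luminescence read.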
Starred values were filed as active, the others as inactive; ? = inconclusive; . = no result shown; [ ] = another dose, or the depositor's remark. The call rests on the fitted dose curve; in most records, active means well fitted curve in the direction sought with a large enough effect; inconclusive means small, poorly fitted or top-dose-only effect, or another doubt; inactive means no such curve, though single readings can be large; an effect the other way counts as inactive or inconclusive. Potency means the concentration at half of the fitted maximal effect.

SMILES	Rab9 prom act	ELG1 DNA repair	ELG1 genotox	NPC1 promoter act	SMN2 splice enh	FLuc counter
CCc1nc(-c2ccc(C)nc2OC)no1	-1%	11%	1%	2%	-4%	3%[2.3 µM]
COc1ccc(Oc2ccc(-c3ccn[nH]3)cc2)cc1	?	?	10%	?	.	24µM*
CC1CCC(NC(=O)c2cc3ccccc3cc2O)CC1 (centres undefined)	2.2µM*	?	13%	?	.	5.4µM*
COc1ccccc1NS(=O)(=O)c1cccc(C(=O)N/N=C(\C)c2ccc3c(c2)OCCO3)c1	1%	?	0%	-1%	-9%	15µM*
Cc1ccc(NC(=O)C2CCN(S(=O)(=O)c3ccc4c(c3)CCCC(=O)N4)CC2)c(Cl)c1	.	.	.	.	.	1%
Cc1cccc(/C=N/NC(=O)c2cc(Br)ccc2O)n1	19%	?	?	10%	.	24µM*
Fc1ccc(CSc2nnc(-c3cccs3)o2)cc1	?	?	?	-2%	?	?
CC(C)COn1c(=S)[nH]c2ccccc2c1=O	11%	?	?	9%	-5%	21µM*
Cc1cc(C)n(CCc2nc3c4ccccc4nc(N4CCN(c5ccccc5)CC4)n3n2)n1	.	.	.	.	-9%	-7%
Cc1nc(SCC(=O)Nc2nccs2)c(C#N)c(C)c1C	0.56µM*	?	?	?	.	1.1µM*
CCOc1ccc(-c2nc3cc(NC(=O)COc4cccc(C)c4)ccc3o2)cc1	.	.	.	.	-5%	-13%
CCOC(=O)Cn1c(=O)n(C2CCCCC2)c2nc(-c3cccc(C)c3)nc(C(N)=O)c21	.	.	.	.	.	0%
COc1ccc(OCCc2nnc(N)s2)cc1	-1%	?	1%	4%	2%	2%
CC(NC(=O)Cn1ncc(Cl)c(Cl)c1=O)C12CC3CC(CC(C3)C1)C2 (centres undefined)	-29%	18µM*	-18%	-23%	-98%	3%
COc1ccc(CCNC(=O)C(=O)c2cn(CC(=O)N3CCOCC3)c3ccccc23)cc1OC	1%	?	6%	-1%	.	21µM*
O=C(NCCO)C(=O)NCC(c1ccc2c(c1)OCO2)N1CCOCC1 (centres undefined)	.	.	.	.	.	-2%
Clc1ccc(SCc2cn3ccccc3n2)cc1	2.5µM*	?	?	?	11µM*	9.5µM*
COC(=O)c1cc(-c2ccc(C)o2)nc2ccccc12	1%	0%	0%	4%	4%	11µM*
c1ccc(-c2cn3nc4c(nc3n2)CCCC4)cc1	0.13µM*	?	0.13µM*	0.11µM*	0.5µM*	0.3µM*
COc1ccc(N2CCN(S(=O)(=O)c3ccc(OC)c(-c4noc(C)n4)c3)CC2)cc1	.	.	.	.	.	3%
Fc1ccc(-c2cnn3c(-c4cccs4)ccnc23)cc1	4µM*	?	7%	4.5µM*	3.2µM*	0.76µM*
O=C1NC(=S)S/C1=C/c1ccc(N2CCOCC2)o1	11%	?	15%	11%	-26%	9.5µM*
COCCN(C(=O)CSc1n[nH]c(-c2ccc(OC)cc2)n1)c1c(N)n(Cc2ccccc2)c(=O)[nH]c1=O	-8%	17%	3%	-1%	.	?
CCn1cc(C(=O)NCC(OC)OC)c(=O)c2cc(S(=O)(=O)N3CCCC3)ccc21	-2%	-16%	-2%	2%	.	1%
COC(=O)c1ccc(NC(=O)CSc2ccc(-c3sc(-c4ccccc4)nc3C)nn2)cc1	.	.	.	.	.	-16%
SMILES	Rab9 prom act	ELG1 DNA repair	ELG1 genotox	NPC1 promoter act	SMN2 splice enh	FLuc counter
O=C1c2ccccc2NC(c2ccc3c(c2)OCO3)N1O (centres undefined)	1%	15%	0%	11%	-60%	-14%
COc1ccc(-c2noc(CN(C(=O)Cc3ccc(C)cc3)C(C)C)n2)cc1	.	.	.	.	-41%	2%
Cc1ccccc1NC(=O)C(=O)NC(C)CCc1ccccc1 (centres undefined)	1%	?	4%	0%	12%	-8%
COc1ccc(NC(=O)CCc2c(C)nc3c(-c4ccccc4)c(C)nn3c2C)cc1Cl	.	.	.	.	-1%	5%
CCOc1ccc(C(=O)N(Cc2cc(OC)c(OC)c(OC)c2)c2ccccn2)cc1	.	.	.	.	.	6%
N#Cc1c(N)nc(SCc2ccncc2)c(C#N)c1-c1cccs1	-18%	5.2µM*	-17%	-7%	-46%	-7%
